Reference: ChEMBL document CHEMBL3988442, “University of Dundee, Small-Polar-MMV Screening Library” (2021)
In all, about 48,000 compounds went through this assay and about 13,000 (27%) showed an effect of 50% or more. Some of the results follow.

system: Wolbachia pipientis; test: Anti-Wolbachia Cell-Based Screen; format: functional; design: scale not given: in the data most compounds retested in dose-response had high values; settings: 5 µM

Row | SMILES | Percent Effect [%]
1 | Cc1nc(CNC2(C(=O)OC(C)(C)C)CCCC2)oc1C | -20.11
2 | Cc1ccc(F)c(OC2(C(=O)O)CCN(C(=O)N3CCCC3)CC2)c1 | -14.67
3 | O=S(=O)(Cc1ccccc1CN1CC[C@H](CO)[C@H](O)C1)c1ccccc1 | -17.78
4 | CCOc1cccc(COC(=O)c2scnc2C)n1 | -15.18
5 | COc1cccc(OC)c1CN1CC(O)CN(S(C)(=O)=O)CC1=O (stereo not given) | 127.9
6 | NC(=O)c1cc(C2CCCN(CCc3ccccn3)C2)n[nH]1 (stereo not given) | -3.119
7 | CCc1nc(C)c([C@H]2CN(C)C[C@@H]2C(=O)NCc2ccccc2OC)[nH]1 | -8.879
8 | CCn1ncc2c1C(COCC1CC1)N(Cc1nccs1)CC2.O=C(O)C(F)(F)F.O=C(O)C(F)(F)F (stereo not given) | -10.7
9 | Cn1nc(CNC(=O)CC#N)c2c1CN(CC1CC1)CC2.O=C(O)C(F)(F)F | -7.895
10 | Cc1cnn(CC2CCCN2C(=O)c2cnc3n[nH]c(C)c3c2)c1 (stereo not given) | 1.676
11 | COc1ncc(CN(C)C2CCN(C(C)C)CC2)cn1 | 134.1
12 | CCN(Cc1noc(C)n1)C(=O)C(c1ccc(C)cc1)N(C)C (stereo not given) | -5.423
13 | CCS(=O)(=O)N1C[C@H]2CN(Cc3ccc(OC)cc3)C(=O)[C@H]2C1 | 106.9
14 | O=C(C1CCS(=O)(=O)CC1)N1CCC(Cc2ccc(F)cc2)CC1 | -5.215
15 | CN(C)c1ccc(CNC(=O)NCCc2ccccn2)cn1 | 91.3
16 | CN(C)CC1CSCCCN1C(=O)c1ccsc1 (stereo not given) | 106.6
17 | Cc1ncsc1CN1CC[C@](C)(O)[C@@H](Oc2cccc(F)c2)C1 | 111.6
18 | OCc1ccc(CN2CCC(n3cc(-c4ccsc4)nn3)CC2)o1 | -3.234
19 | CCCn1nnnc1CSCc1cn2c(C)cccc2n1 | 8.521
20 | Cc1cc(S(=O)(=O)Nc2onc(C)c2C)c(C)s1 | -1.825
21 | CCC(C)(C)NC(=O)CN(Cc1cccc(O)c1)C1CCC(O)CC1 (stereo not given) | -0.7077
22 | Cc1ccccc1[C@@H]1CN(Cc2c(C)noc2C)C[C@H]1C(=O)O | -12.73
23 | c1ccc(CCCN2CC(n3cccn3)C2)cc1 | 3.552
24 | CN1CCN(CCNC(=O)C(OC2CCCC2)c2ccccc2)CC1 (stereo not given) | -1.077
25 | COCCCNC(=O)Cc1nc(-c2ccncc2)n[nH]1 | 100.9
26 | CCS(=O)(=O)N1CCCC2(COCCN(c3nncs3)C2)C1 (stereo not given) | -5.345
27 | CN1CCN(C(=O)N2CC[C@@](O)(c3ccccc3)[C@H]3CCCC[C@@H]32)CC1 | -18.77

Row | SMILES | Percent Effect [%]
28 | CCN1CCN(c2nc(C(C)C)nc3c(C)nn(CC)c23)CC1 | -2.933
29 | Cn1c(CCNc2nccnc2C#N)nc2cc(Cl)ccc21 | -1.88
30 | CC(C)c1nnc2n1CCN(C(=O)c1ccc(OCC3CC3)cc1)C2 | 5.374
31 | CCN1CCCN(c2ccc(-n3ccc(C)n3)nn2)CC1 | -3.628
32 | OCCN1CCC(c2csc(Nc3cnccn3)n2)CC1 | 83.21
33 | CCN(CC)CCn1cnc(-c2ccccc2)c1-c1cnn(CC)c1 | 8.592
34 | CN1C(=O)CC(c2ccncc2)C12CCN(c1ncccn1)CC2.O=C(O)C(F)(F)F (stereo not given) | -40.6
35 | CCCc1cc(=O)[nH]c2nnc(SCC(=O)OCC)n12 | 11
36 | N#Cc1cccnc1NCCNC(=O)N1CCSCC1 | -7.557
37 | CC(C)CC1SCC(=O)Nc2c1cnn2-c1ccc(F)cc1 (stereo not given) | 52.58
38 | OCCCNc1cccc(COC2CCCCC2)c1 | 117.5
39 | O=C(O)[C@]12CCCN(Cc3cccnc3)[C@@H]1CCN(c1cnccn1)C2 | -19.78
40 | Cl.O=C(CN1CCC[C@@H]1C(=O)O)NCCOc1cccc(C(F)(F)F)c1 | -3.641
41 | COCCn1cc(C(=O)N2CCCC2c2cccc(C)c2)ccc1=O (stereo not given) | 1.918
42 | Cn1ccc(C(=O)NCc2ccc(Cn3ccnc3)cc2)cc1=O | -4.475
43 | Cc1csc(C(Cc2ccsc2)NC(=O)CN(C)Cc2ccccn2)n1.Cl (stereo not given) | 143
44 | O=C(CC1CCCN1S(=O)(=O)N1CCCCC1)c1cccs1 (stereo not given) | -4.447
45 | Cc1n[nH]c(-c2ccc(NC(=O)C(C)N3CCN(C)CC3)cc2)n1 (stereo not given) | 0.753
46 | CC1(C(=O)N2CCOCC2)CN(Cc2cccnc2)CCO1 (stereo not given) | 65.44
47 | CCc1nc(C)c([C@H]2CN(C)C[C@@H]2C(=O)Nc2cccc3cn[nH]c23)[nH]1 | -9.056
48 | CCN(CCn1cccn1)C(=O)CN1C(=O)OC[C@@H]1C(C)C | -18.11
49 | c1cc(CCN2CCC(c3n[nH]c(C4CC4)n3)CC2)ccn1 | 9.327
50 | CC(C)c1cc(CN2CCC(CC(=O)O)CC2)no1 | 25.42
51 | CO[C@H]1CC[C@H]2[C@H]1OCCN2C(=O)C1=CCCC1 | 2.583
52 | COc1cc(NC(=O)c2cc(C)sc2C)c(C(=O)N(C)C)cc1OC | -0.1136
53 | CCN(Cc1nccn1C)C(=O)c1ccc(NCC(C)C)nc1 | -32.37
54 | Cc1cc(CN2CCN(C(=O)c3sccc3C(C)C)CC2)no1 | -0.2452

Row | SMILES | Percent Effect [%]
55 | CCn1cnnc1Cn1cccc(C(F)(F)F)c1=O | -0.03218
56 | COc1cc(C(=O)NCC2(N(C)C)CCN(C)CC2)c2ccccc2n1 | 126.6
57 | Cc1ccc2c(n1)N(Cc1csc(C)n1)CCN(C1CCOC1)C2.O=C(O)C(F)(F)F.O=C(O)C(F)(F)F (stereo not given) | 9.97
58 | Cn1cnc2c1CCN(Cc1nc(COc3ccc(F)cc3)no1)C2 | 1.894
59 | COc1cccc(OC2CN(C(=O)CCn3cnnn3)C2)c1 | -0.2846
60 | CC(=O)c1ccc(N2CCC3(CCC(=O)N(C4CC4)C3)CC2)nc1 | 5.2
61 | CCCc1nc(C)c(C(=O)NCCN2CCCCC2)s1 | 125.3
62 | Cc1ccsc1CN1C[C@@H]2COC[C@]2(CNC(=O)c2ccco2)C1.O=C(O)C(F)(F)F | -18.71
63 | Cc1ccc(-c2ccnc(N(C)CC3CCCN3C)n2)c(C)n1 (stereo not given) | 123
64 | CC(=O)NC1CCN(c2ccc(C#N)cc2C(F)(F)F)CC1 | 29.91
65 | CC(=O)Nc1nc(C)c(S(=O)(=O)NCCc2ccccn2)s1 | 90.82
66 | CN[C@@H]1CCC[C@@H](Oc2ccccc2Oc2ccc(C)cc2)[C@@H]1O | 109.8
67 | CC(=O)Nc1ccc(C(=O)Nc2cnc3n2CCCC3)c(C)c1 | -9.74
68 | CCc1nc(CNC(=O)Nc2nc(COC)cs2)cs1 | -11.4
69 | CC(=O)N1CC(=O)N(c2cnn(C)c2)CC12CCN(Cc1ccco1)C2 (stereo not given) | 98.22
70 | Cc1noc(C)c1CN1CC[C@H]2[C@@H]1CCC(=O)N2CC1CCOCC1.O=C(O)C(F)(F)F | 107.1
71 | CC(C)N(C)CCCNC(=O)c1cnn(C(C)C)c1C(F)(F)F | 7.835
72 | COCCN1CCCC12CCCN(c1nncs1)C2 (stereo not given) | 14.36
73 | Cn1c(SCc2noc(-c3ccsc3)n2)nnc1C1CCS(=O)(=O)C1 (stereo not given) | -1.02
74 | Cc1nc(C2(NCc3c(C)nn(C)c3N3CCOCC3)CCC2)no1 | -14.17
75 | CC(CNS(N)(=O)=O)c1ccc(F)c(F)c1 (stereo not given) | -14.37
76 | CNC(=O)c1ccc(CN(C(C)C)C(C)C)o1.Cl | -8.523
77 | CS(=O)(=O)NCC1CCCN(C(=O)COCC(F)(F)F)C1 (stereo not given) | -5.002
78 | COc1ccccc1OCc1cc(C(=O)NC[C@@H]2CCCN2)n[nH]1 | -26.39
79 | NC(=O)C1Cc2ccccc2CN1CCC(=O)N1CCc2ccccc21 (stereo not given) | -4.733
80 | Cc1ncsc1CN1CC2(CCCC2)CC1=O | -13.29
81 | CCc1nsc(N2CCn3c(nnc3C(F)(F)F)C2)n1 | 3.315

Row | SMILES | Percent Effect [%]
82 | CN1[C@H]2CC[C@@H]1CN(C(=O)CCc1csc(N)n1)CC2 | 2.348
83 | CN(C)C(=O)N1C[C@@H]2CC[C@H](C1)N(Cc1nnc(C3CC3)o1)C2 | 98.65
84 | CN(CC1CCCCO1)c1nc(-c2cccnc2)nc2c1CCNC2 (stereo not given) | -24.82
85 | CN(Cc1ccc(C(=O)O)cc1)C(=O)c1sccc1OC(F)F | 7.137
86 | CN(C)C1CCCN(Cc2cccc(Cn3cccn3)c2)CC1 (stereo not given) | -12.17
87 | CC(=O)N1CCC(C(=O)NCCN2CCCC(C)C2)CC1 (stereo not given) | 4.421
88 | CN(c1ccc(CNC(=O)c2ccc(O)nc2)cc1)C1CCCCC1 | 6.661
89 | O=C(c1cc(-n2cccn2)ccc1Cl)N1CCC(N2CCCC2=O)CC1 | 95.9
90 | CN1C(=O)C(c2ccccc2)CC12CCN(CCO)CC2.O=C(O)C(F)(F)F (stereo not given) | 95.45
91 | O=C(O)C(F)(F)F.O=C(O)C(F)(F)F.c1cncc(C2COC3(CCN(Cc4nccs4)CC3)C2)c1 (stereo not given) | 106.4
92 | CS(=O)(=O)N1CCC2(CCN(Cc3nccs3)CC2)CC1.O=C(O)C(F)(F)F | 12.17
93 | CCN1CCC(NC(=O)CN2CCCC2Cn2cccn2)CC1 (stereo not given) | 18.69
94 | Cc1ccccc1C(C)NC(=O)CN1CCN(Cc2ccc(Br)s2)CC1 (stereo not given) | 1.299
95 | O=C(CNC(=O)c1cc(Cl)ccn1)Nc1nccs1 | -9.837
96 | Cc1nc(CNC(=O)N(Cc2ccccc2)CC(C)(C)O)oc1C | -21.53
97 | Cn1cc(CN2CCC(F)(F)C3(CCN(c4cccc(F)c4)C3)C2)cn1 (stereo not given) | 120.4
98 | CNC(=O)CN([C@H]1C[C@H]2CCOC[C@H]2C1)S(=O)(=O)c1ccccc1 | 119.6
99 | Cc1cc(C2CCCN(CCCS(C)(=O)=O)C2)n[nH]1 (stereo not given) | 81.87
100 | COc1ccc(CN(CC2CCCO2)c2nc3c(s2)c(C)nn3C)cc1 (stereo not given) | -25.43
101 | CC(C)NC(=O)CCN1CCC(C(=O)c2cc(F)ccc2F)CC1 | -38.81
102 | CCn1ncc(CN2CCN(C(=O)Cn3cc(Br)c(C)n3)CC2)c1C | 124.7
103 | Cc1sc(Br)cc1S(=O)(=O)NCCCN.Cl | -10.31
104 | CC(=O)N1CCN(C(=O)CN2CCc3c(ncn3C3CC3)C2)CC1 | 17.74
105 | Cc1cccc(N2CCN(S(=O)(=O)CCN)CC2)c1 | -3.019
